# Reference: article PMC7862700, “An all-to-all approach to the identification of sequence-specific readers for epigenetic DNA modifications on cytosine”
# How the values were obtained:
# Test in all cases: DAPPL (digital affinity profiling via proximity ligation, sequencing); 10 mM Tris-HCl pH 7.5, 50 mM NaCl, 1 mM DTT, 4% glycerol, room temperature, 30 min; GST-TFs on glutathione beads, 16-mer random dsDNA library, 0.1% formaldehyde crosslink after washing; high values mean tight binding
# [1] = biological target: T1, FEV (Homo sapiens, UniProt Q99581 1-238); details: protein: recombinant; tags: N-terminal GST; dsDNA, one strand shown
# T1 sequence: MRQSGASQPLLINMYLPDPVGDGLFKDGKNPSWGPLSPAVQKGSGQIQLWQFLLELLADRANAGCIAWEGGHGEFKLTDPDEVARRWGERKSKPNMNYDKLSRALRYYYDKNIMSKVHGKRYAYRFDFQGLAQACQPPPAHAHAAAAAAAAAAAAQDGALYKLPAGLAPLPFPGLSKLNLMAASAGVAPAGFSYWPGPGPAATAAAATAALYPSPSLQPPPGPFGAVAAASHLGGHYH
# Summary of the method: (§1)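 Yeast served to express human transcription factors as GST fusions, which were then captured on glutathione beads and labelled with DNA barcodes. Pooled with a tag-only sample, they were incubated with 200 nmole of a 16-mer random double-stranded DNA library for 30 min at room temperature in Tris/NaCl/DTT/glycerol buffer, washed, crosslinked with 0.1% formaldehyde, ligated by proximity, amplified by PCR and sequenced. Dividing each hexamer's read frequency for a factor by its frequency for the tag-only sample gives the binding signal.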
# [2] = biological target: ETV5 (Homo sapiens, UniProt P41161 1-510); details: protein: recombinant; tags: N-terminal GST; dsDNA, one strand shown
# Chain of ETV5 (P41161 whole entry): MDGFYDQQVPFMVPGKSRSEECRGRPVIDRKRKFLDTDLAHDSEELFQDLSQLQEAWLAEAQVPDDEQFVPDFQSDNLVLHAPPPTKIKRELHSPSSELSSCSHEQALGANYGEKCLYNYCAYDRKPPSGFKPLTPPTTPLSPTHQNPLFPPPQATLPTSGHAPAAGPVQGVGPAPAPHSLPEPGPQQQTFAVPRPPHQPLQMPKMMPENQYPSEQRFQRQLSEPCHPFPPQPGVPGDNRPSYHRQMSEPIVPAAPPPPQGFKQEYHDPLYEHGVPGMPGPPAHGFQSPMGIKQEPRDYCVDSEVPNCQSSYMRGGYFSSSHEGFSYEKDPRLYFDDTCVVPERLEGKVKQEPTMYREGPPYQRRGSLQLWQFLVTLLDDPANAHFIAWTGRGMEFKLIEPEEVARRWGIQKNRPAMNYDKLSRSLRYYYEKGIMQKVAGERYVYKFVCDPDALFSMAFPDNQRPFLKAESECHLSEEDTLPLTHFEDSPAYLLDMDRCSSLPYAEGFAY
# Summary of the method: as §1
# [3] = biological target: HSF1 (Homo sapiens, UniProt Q00613 1-529); details: protein: recombinant; tags: N-terminal GST; chain copies: 3; dsDNA, one strand shown
# Chain of HSF1 (Q00613 whole entry): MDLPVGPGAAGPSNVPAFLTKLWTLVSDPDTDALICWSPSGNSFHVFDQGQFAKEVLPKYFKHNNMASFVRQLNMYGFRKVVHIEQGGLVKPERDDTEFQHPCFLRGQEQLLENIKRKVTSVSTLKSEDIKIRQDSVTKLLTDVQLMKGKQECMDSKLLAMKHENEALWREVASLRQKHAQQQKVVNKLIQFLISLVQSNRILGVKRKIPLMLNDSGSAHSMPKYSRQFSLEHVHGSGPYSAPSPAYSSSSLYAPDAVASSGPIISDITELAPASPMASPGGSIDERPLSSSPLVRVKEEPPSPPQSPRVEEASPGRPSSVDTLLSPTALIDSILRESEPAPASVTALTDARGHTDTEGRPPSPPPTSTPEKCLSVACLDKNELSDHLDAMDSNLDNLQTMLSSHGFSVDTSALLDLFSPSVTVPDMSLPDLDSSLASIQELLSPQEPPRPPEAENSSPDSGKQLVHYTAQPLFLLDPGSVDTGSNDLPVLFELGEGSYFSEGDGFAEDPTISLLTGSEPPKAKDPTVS
# Summary of the method: as §1
# [4] = biological target: T2, SPIC (Homo sapiens, UniProt Q8N5J4 1-248); details: protein: recombinant; tags: N-terminal GST; dsDNA, one strand shown
# T2 sequence: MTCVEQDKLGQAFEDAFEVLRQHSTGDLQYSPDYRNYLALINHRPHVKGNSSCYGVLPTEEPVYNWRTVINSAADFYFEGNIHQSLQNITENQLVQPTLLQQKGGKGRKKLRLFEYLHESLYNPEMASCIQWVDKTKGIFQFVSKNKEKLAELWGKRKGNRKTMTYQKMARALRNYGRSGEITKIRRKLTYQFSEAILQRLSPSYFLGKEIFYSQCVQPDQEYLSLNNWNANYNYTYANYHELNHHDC
# Summary of the method: as §1
# [5] = biological target: ELF4 (Homo sapiens, UniProt Q99607 1-663); details: protein: recombinant; tags: N-terminal GST; dsDNA, one strand shown
# Chain of ELF4 (Q99607 whole entry): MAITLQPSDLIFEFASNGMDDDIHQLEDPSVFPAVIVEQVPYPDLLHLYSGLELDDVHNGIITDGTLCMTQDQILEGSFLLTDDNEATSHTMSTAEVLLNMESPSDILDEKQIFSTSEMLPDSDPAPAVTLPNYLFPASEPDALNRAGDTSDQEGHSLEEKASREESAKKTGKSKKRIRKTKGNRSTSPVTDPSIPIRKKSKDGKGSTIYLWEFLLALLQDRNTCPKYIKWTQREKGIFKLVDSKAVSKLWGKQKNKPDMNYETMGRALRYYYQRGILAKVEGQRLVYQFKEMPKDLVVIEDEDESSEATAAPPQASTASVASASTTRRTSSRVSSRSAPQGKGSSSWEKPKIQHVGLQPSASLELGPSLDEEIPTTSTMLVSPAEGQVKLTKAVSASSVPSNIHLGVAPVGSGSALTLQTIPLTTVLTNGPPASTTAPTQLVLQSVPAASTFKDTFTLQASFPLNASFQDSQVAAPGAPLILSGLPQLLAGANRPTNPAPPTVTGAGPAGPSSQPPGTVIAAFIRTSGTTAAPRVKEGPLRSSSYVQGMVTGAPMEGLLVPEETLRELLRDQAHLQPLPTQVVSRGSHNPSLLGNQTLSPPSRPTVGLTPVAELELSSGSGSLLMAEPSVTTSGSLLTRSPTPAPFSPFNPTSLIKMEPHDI
# Summary of the method: as §1
# [6] = biological target: T3, ELK4 (Homo sapiens, UniProt P28324-2 1-405); details: protein: recombinant; tags: N-terminal GST; dsDNA, one strand shown
# T3 sequence: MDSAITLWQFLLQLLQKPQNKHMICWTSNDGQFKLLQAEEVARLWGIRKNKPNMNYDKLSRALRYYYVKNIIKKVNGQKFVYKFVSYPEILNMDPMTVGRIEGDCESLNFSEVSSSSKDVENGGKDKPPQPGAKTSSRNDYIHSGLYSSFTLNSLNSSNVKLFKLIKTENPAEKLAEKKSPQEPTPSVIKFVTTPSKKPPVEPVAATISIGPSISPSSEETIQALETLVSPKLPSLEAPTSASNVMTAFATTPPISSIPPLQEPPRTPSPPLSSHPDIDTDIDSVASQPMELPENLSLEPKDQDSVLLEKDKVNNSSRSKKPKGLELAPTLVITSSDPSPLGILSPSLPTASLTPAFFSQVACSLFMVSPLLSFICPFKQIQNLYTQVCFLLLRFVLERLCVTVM
# Summary of the method: as §1
# [7] = biological target: T4, ETV2 (Homo sapiens, UniProt O00321 1-342); details: protein: recombinant; tags: N-terminal GST; dsDNA, one strand shown
# T4 sequence: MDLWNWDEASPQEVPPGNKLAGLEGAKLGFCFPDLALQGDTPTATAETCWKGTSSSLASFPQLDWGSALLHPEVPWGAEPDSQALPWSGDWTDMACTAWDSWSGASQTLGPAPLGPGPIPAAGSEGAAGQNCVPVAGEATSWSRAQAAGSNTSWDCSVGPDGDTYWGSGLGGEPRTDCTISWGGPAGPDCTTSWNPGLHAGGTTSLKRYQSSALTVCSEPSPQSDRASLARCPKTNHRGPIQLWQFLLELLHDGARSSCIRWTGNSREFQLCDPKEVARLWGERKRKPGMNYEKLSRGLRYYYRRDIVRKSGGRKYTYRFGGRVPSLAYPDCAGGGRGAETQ
# Summary of the method: as §1
# [8] = biological target: T5, ELF3 (Homo sapiens, UniProt P78545 1-371); details: protein: recombinant; tags: N-terminal GST; dsDNA, one strand shown
# T5 sequence: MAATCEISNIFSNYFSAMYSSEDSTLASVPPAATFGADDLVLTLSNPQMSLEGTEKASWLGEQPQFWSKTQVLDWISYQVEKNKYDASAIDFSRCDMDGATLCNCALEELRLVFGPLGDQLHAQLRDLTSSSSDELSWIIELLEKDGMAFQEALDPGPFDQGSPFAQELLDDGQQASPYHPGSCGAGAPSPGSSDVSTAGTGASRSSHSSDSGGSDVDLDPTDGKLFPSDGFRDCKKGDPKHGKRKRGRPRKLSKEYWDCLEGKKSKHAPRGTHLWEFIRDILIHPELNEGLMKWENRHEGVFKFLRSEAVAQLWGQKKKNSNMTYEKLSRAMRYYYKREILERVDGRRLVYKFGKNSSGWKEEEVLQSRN
# Summary of the method: as §1
# [9] = biological target: CRX (Homo sapiens, UniProt O43186 1-299); details: protein: recombinant; tags: N-terminal GST; dsDNA, one strand shown
# Chain of CRX (O43186 whole entry): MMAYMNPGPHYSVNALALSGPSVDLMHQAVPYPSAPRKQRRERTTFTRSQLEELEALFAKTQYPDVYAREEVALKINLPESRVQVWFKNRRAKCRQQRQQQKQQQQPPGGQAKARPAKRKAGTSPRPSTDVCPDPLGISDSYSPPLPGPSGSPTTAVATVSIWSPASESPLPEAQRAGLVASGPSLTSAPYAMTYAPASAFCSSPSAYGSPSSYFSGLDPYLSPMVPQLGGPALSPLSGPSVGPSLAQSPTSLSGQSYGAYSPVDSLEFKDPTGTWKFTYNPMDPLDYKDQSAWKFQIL
# Summary of the method: as §1
# [10] = biological target: ETV1 (Homo sapiens, UniProt P50549 1-477); details: protein: recombinant; tags: N-terminal GST; dsDNA, one strand shown
# Chain of ETV1 (P50549 whole entry): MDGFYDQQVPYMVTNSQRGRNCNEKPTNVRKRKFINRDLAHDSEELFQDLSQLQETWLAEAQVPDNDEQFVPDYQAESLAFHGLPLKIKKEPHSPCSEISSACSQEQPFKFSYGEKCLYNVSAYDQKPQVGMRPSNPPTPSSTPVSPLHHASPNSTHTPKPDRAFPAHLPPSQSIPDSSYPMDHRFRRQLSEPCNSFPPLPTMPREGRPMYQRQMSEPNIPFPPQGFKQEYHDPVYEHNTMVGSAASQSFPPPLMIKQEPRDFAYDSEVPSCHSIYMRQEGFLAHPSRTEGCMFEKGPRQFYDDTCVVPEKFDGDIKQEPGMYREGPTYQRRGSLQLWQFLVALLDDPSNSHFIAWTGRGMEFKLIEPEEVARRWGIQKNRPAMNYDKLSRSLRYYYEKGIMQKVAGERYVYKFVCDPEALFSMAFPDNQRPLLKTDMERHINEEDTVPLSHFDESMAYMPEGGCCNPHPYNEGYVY
# Summary of the method: as §1
# [11] = biological target: T6, ERF (Homo sapiens, UniProt P50548 1-548); details: protein: recombinant; tags: N-terminal GST; dsDNA, one strand shown
# T6 sequence: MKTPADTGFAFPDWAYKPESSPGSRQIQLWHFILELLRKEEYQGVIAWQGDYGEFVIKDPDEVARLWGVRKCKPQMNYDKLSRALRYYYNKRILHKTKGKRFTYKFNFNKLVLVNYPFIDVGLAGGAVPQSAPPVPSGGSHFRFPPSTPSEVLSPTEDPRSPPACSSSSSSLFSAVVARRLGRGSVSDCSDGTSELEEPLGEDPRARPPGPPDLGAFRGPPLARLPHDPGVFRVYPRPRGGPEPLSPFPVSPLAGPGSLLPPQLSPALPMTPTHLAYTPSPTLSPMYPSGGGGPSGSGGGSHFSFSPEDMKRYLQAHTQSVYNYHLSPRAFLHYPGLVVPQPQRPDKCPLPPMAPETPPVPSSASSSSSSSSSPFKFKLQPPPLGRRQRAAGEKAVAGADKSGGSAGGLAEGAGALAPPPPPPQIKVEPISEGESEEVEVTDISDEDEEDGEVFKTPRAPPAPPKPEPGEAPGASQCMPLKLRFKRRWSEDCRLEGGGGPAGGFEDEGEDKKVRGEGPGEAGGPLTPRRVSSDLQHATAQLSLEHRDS
# Summary of the method: as §1
# [12] = biological target: T7, ETV3L (Homo sapiens, UniProt Q6ZN32 1-361); details: protein: recombinant; tags: N-terminal GST; dsDNA, one strand shown
# T7 sequence: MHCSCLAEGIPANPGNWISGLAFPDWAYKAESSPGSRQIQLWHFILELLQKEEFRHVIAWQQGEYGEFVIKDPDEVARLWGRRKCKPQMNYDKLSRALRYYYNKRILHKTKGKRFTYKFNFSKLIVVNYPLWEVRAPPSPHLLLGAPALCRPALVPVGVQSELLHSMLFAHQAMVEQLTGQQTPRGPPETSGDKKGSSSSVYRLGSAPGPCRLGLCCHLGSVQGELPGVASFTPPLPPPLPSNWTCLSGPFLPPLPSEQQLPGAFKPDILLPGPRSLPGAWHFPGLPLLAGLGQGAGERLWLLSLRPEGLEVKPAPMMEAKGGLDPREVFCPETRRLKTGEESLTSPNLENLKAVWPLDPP
# Summary of the method: as §1
# [13] = biological target: T8, ETS2 (Homo sapiens, UniProt P15036 1-469); details: protein: recombinant; tags: N-terminal GST; dsDNA, one strand shown
# T8 sequence: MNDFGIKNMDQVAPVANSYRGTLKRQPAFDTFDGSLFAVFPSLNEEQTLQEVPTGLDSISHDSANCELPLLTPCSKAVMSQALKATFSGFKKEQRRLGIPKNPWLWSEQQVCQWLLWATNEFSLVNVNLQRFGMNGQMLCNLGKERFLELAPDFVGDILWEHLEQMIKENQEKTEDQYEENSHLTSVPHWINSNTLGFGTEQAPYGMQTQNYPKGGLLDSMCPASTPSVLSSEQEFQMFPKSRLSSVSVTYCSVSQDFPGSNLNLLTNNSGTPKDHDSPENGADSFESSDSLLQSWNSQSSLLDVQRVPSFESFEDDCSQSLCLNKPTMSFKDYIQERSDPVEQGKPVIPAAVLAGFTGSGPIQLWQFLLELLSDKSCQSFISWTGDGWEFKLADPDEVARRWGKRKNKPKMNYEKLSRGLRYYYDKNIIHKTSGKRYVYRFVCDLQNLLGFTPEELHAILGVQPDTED
# Summary of the method: as §1
# [14] = biological target: T9, SPDEF (Homo sapiens, UniProt O95238 1-335); details: protein: recombinant; tags: N-terminal GST; dsDNA, one strand shown
# T9 sequence: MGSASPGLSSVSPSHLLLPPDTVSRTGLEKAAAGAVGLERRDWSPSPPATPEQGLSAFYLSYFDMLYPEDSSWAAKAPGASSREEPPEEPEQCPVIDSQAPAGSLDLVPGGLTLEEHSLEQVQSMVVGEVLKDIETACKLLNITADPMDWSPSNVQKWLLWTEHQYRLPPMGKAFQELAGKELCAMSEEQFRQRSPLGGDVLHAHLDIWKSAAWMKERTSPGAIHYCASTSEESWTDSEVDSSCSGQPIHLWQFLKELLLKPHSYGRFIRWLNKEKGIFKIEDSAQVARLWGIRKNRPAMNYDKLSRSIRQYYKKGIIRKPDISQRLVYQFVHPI
# Summary of the method: as §1
# [15] = biological target: T10, ETV7 (Homo sapiens, UniProt Q9Y603 1-341); details: protein: recombinant; tags: N-terminal GST; dsDNA, one strand shown
# T10 sequence: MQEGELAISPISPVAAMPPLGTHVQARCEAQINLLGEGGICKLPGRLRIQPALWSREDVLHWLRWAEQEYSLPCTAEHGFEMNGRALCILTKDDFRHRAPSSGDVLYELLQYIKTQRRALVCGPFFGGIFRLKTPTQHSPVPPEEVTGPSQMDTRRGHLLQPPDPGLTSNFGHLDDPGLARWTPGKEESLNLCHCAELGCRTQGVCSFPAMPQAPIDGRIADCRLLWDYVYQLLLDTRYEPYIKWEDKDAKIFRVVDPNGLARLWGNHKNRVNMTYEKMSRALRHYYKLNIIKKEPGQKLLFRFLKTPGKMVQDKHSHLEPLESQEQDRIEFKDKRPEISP
# Summary of the method: as §1
# [16] = biological target: T11, ELF5 (Homo sapiens, UniProt Q9UKW6-2 1-255); details: protein: recombinant; tags: N-terminal GST; dsDNA, one strand shown
# T11 sequence: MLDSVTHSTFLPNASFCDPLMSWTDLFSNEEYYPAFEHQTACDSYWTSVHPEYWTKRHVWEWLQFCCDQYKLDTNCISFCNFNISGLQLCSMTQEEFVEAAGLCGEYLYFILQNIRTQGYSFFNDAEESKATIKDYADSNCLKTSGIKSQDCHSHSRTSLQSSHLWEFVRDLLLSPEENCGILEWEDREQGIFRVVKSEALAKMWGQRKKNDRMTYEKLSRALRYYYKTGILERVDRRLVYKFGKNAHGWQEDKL
# Summary of the method: as §1
# [17] = biological target: T12, ETV3 (Homo sapiens, UniProt P41162-2 1-143); details: protein: recombinant; tags: N-terminal GST; dsDNA, one strand shown
# T12 sequence: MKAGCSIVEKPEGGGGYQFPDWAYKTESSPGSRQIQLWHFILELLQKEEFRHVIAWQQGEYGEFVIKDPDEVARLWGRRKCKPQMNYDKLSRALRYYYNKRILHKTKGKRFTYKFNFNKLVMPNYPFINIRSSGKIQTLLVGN
# Summary of the method: as §1
# [18] = biological target: ETV6 (Homo sapiens, UniProt P41212 1-452); details: protein: recombinant; tags: N-terminal GST; dsDNA, one strand shown
# Chain of ETV6 (P41212 whole entry): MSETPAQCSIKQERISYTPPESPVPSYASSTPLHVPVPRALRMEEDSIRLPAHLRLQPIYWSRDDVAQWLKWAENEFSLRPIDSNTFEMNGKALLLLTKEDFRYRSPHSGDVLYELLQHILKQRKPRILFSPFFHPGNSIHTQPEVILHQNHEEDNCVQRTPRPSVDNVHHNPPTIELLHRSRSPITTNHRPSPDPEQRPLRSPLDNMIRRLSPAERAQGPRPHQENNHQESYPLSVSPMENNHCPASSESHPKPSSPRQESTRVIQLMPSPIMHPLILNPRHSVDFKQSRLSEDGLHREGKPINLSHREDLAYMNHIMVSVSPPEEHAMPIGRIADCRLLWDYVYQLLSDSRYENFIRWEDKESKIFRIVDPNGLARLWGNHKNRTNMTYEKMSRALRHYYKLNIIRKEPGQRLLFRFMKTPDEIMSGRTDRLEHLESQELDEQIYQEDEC
# Summary of the method: as §1
sequence,measurement,setting,value
ATGGCT,binding signal,[1],"1.33 fold enrichment (6-mer frequency, TF over GST control)"
same,binding signal,[2],"1.29 fold enrichment (6-mer frequency, TF over GST control)"
same,binding signal,[3],"1.32 fold enrichment (6-mer frequency, TF over GST control)"
same,binding signal,[4],"1.42 fold enrichment (6-mer frequency, TF over GST control)"
same,binding signal,[5],"1.32 fold enrichment (6-mer frequency, TF over GST control)"
same,binding signal,[6],"1.34 fold enrichment (6-mer frequency, TF over GST control)"
same,binding signal,[7],"1.41 fold enrichment (6-mer frequency, TF over GST control)"
same,binding signal,[8],"1.33 fold enrichment (6-mer frequency, TF over GST control)"
same,binding signal,[9],"1.48 fold enrichment (6-mer frequency, TF over GST control)"
same,binding signal,[10],"1.29 fold enrichment (6-mer frequency, TF over GST control)"
same,binding signal,[11],"1.27 fold enrichment (6-mer frequency, TF over GST control)"
same,binding signal,[12],"1.37 fold enrichment (6-mer frequency, TF over GST control)"
same,binding signal,[13],"1.32 fold enrichment (6-mer frequency, TF over GST control)"
same,binding signal,[14],"1.23 fold enrichment (6-mer frequency, TF over GST control)"
same,binding signal,[15],"1.34 fold enrichment (6-mer frequency, TF over GST control)"
same,binding signal,[16],"1.25 fold enrichment (6-mer frequency, TF over GST control)"
same,binding signal,[17],"1.33 fold enrichment (6-mer frequency, TF over GST control)"
same,binding signal,[18],"1.38 fold enrichment (6-mer frequency, TF over GST control)"
